Inconclusive results are not listed. Values without a mark were called inactive. Calls of active or inactive are those of the source. The call rests on the fitted dose curve; in most records, active means well fitted cell-killing curve with a large enough effect in the repeat runs; inconclusive means weak or mixed curves; inactive means flat fitted curve, though single readings scatter. Positions of bridges follow the written chain, without caps; N, C: chain ends. Where a SMILES comes first, the peptide text is derived from it. Non-standard residues stand in square brackets, D forms with d. Residues, ends and D or L forms follow the SMILES beside them. hArg = N=C(N)NCCCC[C@H](N)C(=O)O; Mpa = O=C(O)CCS

Drawing on PubChem BioAssay (Tox21), this text covers outcome and activity change, negative = cytotoxicity for 40 molecules.
On the % scale 0 is the no-effect control and ±100 the full control effect.

The assay can be described thus: qHTS RealTime-Glo MT Cell Viability Assay in HepG2 cells - 24 hour (AID 1224867). Further: nearly all actives have a fitted effect of over 50% in size. The settings on record: RealTime-Glo luminescence; series mostly up to 76.8 µM. The source says: U.S. Tox21 Program National Center for Advancing Translational Sciences [NCATS] NIH Chemical Genomics Center [NCGC] U.S. Environmental Protection Agency [EPA] National Institutes of Environmental Health Sciences [NIEHS] National Toxicology Program [NTP] U.S. Food and Drug Administration [FDA] Tox21 Assay Overview: Measure of cell viability is critical in the cell-base assay. Analysis of cell viability is necessary for the characterization of cell responses to cytotoxic drugs and environmental stress. A RealTime-Glo MT Cell Viability Assay to monitor cell viability in real time of continues cell culture during 40 hours of compound treatment was used to screen Tox21 10K library compounds in HepG2 cells. The RealTime-Glo MT Cell Viability Assay is a nonlytic, homogeneous, bioluminescent method to measure cell viability in real time using a simple, plate-based method. The assay involves adding NanoLuc luciferase and a cell-permeant prosubstrate to cells in culture. Viable cells reduce the proprietary prosubstrate to generate a substrate for NanoLuc luciferase. This substrate diffuses from cells into the surrounding culture medium, where it is rapidly used by the NanoLuc Enzyme to produce a luminescent signal. The signal correlates with the number of viable cells, making the assay well suited for cytotoxicity studies.
Tox21 Assay Protocol Summary: The mixture of HepG2 cell suspension and reagents were dispensed at 600cells/6 ul/well in 1536-well tissue culture treated black solid bottom plates using a Multidrop dispenser. After the assay plates were incubated at a 37 C/5% CO2 incubator for 5 hours, 23 nL of compounds dissolved in DMSO, positive and negative controls was transferred to the assay plate by a pintool work station. The plates were incubated at 37 C for 40 hours. The luminescence intensity were measured at 0h, 8h, 16h, 24h, 32h and 40h time points using ViewLux plate reader during compound treatment.
For `Cc1ncc([N+](=O)[O-])n1CC(C)O` (stereo not given), the molecule was classed as inactive.
For `O=[N+]([O-])c1c(Cl)cc(Cl)cc1Cl`, the molecule was called inactive.
Same read-out and setting: with `CCCCOC(=O)C(C)O` (stereo not given) the entry was “inactive”; with `CC(=O)CC(=O)Nc1ccc(C)cc1C`, “inactive”.
On the same count and under the same terms, in the case of `NCCOCCN` it was “inactive”.
Still for that read-out and setting: in the case of `O/N=C/C=N/O` it was “inactive”; in that of `CC(C)C[C@@H]1[C@H](c2ccccc2)OC(=O)N1CCCN1CCCCCC1`, “inactive”; in that of `NCC1(Cc2noc(=O)[nH]2)CCCCC1`, “inactive”.
Consider `Cc1c(Cl)cccc1Cl`, for which the call was inactive.
The same measure, in the same setting: in the case of `OCC(O)CN1CCN(c2ccccc2)CC1` (stereo not given) it was “inactive”; in that of `Cn1nnc2c(C(N)=O)ncn2c1=O`, “inactive”.
Still for that read-out and setting: in the case of `NC(=O)[C@@H]1CSSCCC(=O)N[C@@H](CCCCN=C(N)N)C(=O)NCC(=O)N[C@@H](CC(=O)O)C(=O)N[C@@H](Cc2c[nH]c3ccccc23)C(=O)N2CCC[C@H]2C(=O)N1` ([Mpa][hArg]GDWPC-NH2; disulfide 1-7) it was “inactive”; in that of `O=C1NC(c2ccccc2)(c2ccccc2)C(=O)N1COP(=O)(O)O`, “inactive”.
On to `CC(=O)N[C@@H](CO)C(=O)N[C@@H](CC(=O)O)C(=O)N[C@@H](CCCCN)C(=O)N1CCC[C@H]1C(=O)O` (Ac-SDKP-OH), for which the molecule was called inactive.
Regarding `O=C(NCN1CCOCC1)c1cnccn1`, the outcome was inactive.
As to `Cc1c(N)cccc1Cl`, the call was inactive.
The same measure, in the same setting: in the case of `CCN1CCCC1CN` (stereo not given) it was “inactive”; in that of `C[C@]12CCC(=O)C=C1CC[C@H]1[C@@H]3CC[C@](O)(C(=O)CO)[C@@]3(C)C[C@H](O)[C@@]12F`, “inactive”.
On the same count and under the same terms, in the case of `C[C@@H](O)C(=O)O` it was “inactive”.
The same measure, in the same setting: in the case of `O=C(CCCl)NCCc1ccccc1` it was “inactive”; in that of `N#Cc1cscn1`, “inactive”.
Take `COc1cc2c(cc1OC)CN(C(=O)[C@H](C)N[C@@H](CCc1ccccc1)C(=O)O)[C@H](C(=O)O)C2`: the molecule was called inactive.
Still for that read-out and setting: with `CCCCCCCCCCCCCBr` the entry was “inactive”; with `CC(=O)CC(=O)OC(C)(C)C`, “inactive”; with `CCOC(=O)CC1(C)OCC(C)O1` (stereo not given), “inactive”.
On the same count and under the same terms, with `CC(=O)OCC(=O)Nc1cc(C#N)cc(NC(=O)COC(C)=O)c1Cl` the entry was “inactive”; with `CC(C)OC(=O)OCOP(=O)(CO[C@H](C)Cn1cnc2c(N)ncnc21)OCOC(=O)OC(C)C`, “inactive”.
On the same count and under the same terms, with `CCCC(=O)OCCC(C)CCC=C(C)C` (stereo not given) the entry was “inactive”.
On to `CC(=O)CCc1ccc(OC(C)=O)cc1`, for which the outcome was inactive.
As for `CCCCSCCCC`, the outcome was inactive.
Still for that read-out and setting: in the case of `CC1(C)O[C@H]2CC(=O)OC[C@]23[C@H]2CC[C@@]4(C)[C@H](c5ccoc5)OC(=O)[C@H]5O[C@]54[C@]2(C)C(=O)C[C@@H]13` it was “inactive”; in that of `Cc1cc(C)c(C(=O)O)c(C)c1`, “inactive”; in that of `CC(=O)Nc1ccc(OC(=O)c2ccccc2OC(C)=O)cc1`, “inactive”.
On the same count and under the same terms, with `CC1(C)Oc2ccc(C#N)cc2[C@@H](N2CCCC2=O)[C@@H]1O` the entry was “inactive”.
Regarding `O=C1CCC(=O)N1Cl`, the result was inactive.
Same read-out and setting: in the case of `OC[C@H]1O[C@@H](O[C@@H]2[C@@H](CO)O[C@](O)(CO)[C@H]2O)[C@H](O)[C@@H](O)[C@H]1O` it was “inactive”; in that of `Cc1ccnc(N)c1`, “inactive”; in that of `NCc1ccc(S(N)(=O)=O)cc1`, “inactive”.
As for `CCC(=O)CC`, the result was inactive.
On to `CCn1cc(C(=O)O)c(=O)c2cnc(N3CCCC3)nc21`, for which the activity change, negative = cytotoxicity was 0.974% [at 6.97 µM].
